Screening results deposited in PubChem BioAssay by Johns Hopkins Ion Channel Center.
The list is not random: actives were taken first. Their share in the collection is about 1.6%.
KCNQ2 enhance: potentiators of rat KCNQ2 potassium channel; 310,000 compounds, 0.54% hits; CHO-K1 KCNQ2, FluxOR thallium flux fluorescence; stronger effect = higher value; Potassium voltage-gated channel subfamily KQT member 2 (Rattus norvegicus), O88943; B-score at 10 µM; AID 2239, 2010;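 active = fluorescence ratio B-score at least 3 SD of library B-scores, with initial fluorescence B-score within 3 of them, cut at about 5.3 in these data; same plate scores as AID 2156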;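 note: B-score of peak minus minimum over baseline fluorescence ratio after K+ and Tl+ stimulus; positive B-score means potentiation of KCNQ2 with more thallium influx and brighter signal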
KCNQ2 block: rat KCNQ2 potassium channel inhibitors, primary screen, cell-based, CHO-K1, FluxOR thallium flux, B-score; B-score at 10 µM; Potassium voltage-gated channel subfamily KQT member 2 (Rattus norvegicus), O88943; 20 min; stronger effect = lower value; 310,000 compounds, 1.1% hits;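 active = fluorescence ratio B-score at most minus 3 library SDs, with starting brightness B-score within 2 library SDs, cut at about -5.5 in these data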
Kir21 conf inh: mouse Kir2.1 channel blockers, retest, confirmation, cell-based, FluxOR thallium flux, duplicate | 2,300 compounds, 41% hits | Kir2.1-expressing cells, FluxOR thallium flux fluorescence; stronger effect = lower value | Tl flux remaining, % of negative control (stronger effect = lower value), % at 10 µM | shares compounds with KCNQ2 enhance;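 active = Primary-screen hit whose thallium flux fell at least 3 control SD below untreated wells in both duplicates, with normal baseline fluorescence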;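 note: 0% = blank wells without stimulus and 100% = stimulated no-compound controls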
Target sequence (P35561 whole entry, looked up): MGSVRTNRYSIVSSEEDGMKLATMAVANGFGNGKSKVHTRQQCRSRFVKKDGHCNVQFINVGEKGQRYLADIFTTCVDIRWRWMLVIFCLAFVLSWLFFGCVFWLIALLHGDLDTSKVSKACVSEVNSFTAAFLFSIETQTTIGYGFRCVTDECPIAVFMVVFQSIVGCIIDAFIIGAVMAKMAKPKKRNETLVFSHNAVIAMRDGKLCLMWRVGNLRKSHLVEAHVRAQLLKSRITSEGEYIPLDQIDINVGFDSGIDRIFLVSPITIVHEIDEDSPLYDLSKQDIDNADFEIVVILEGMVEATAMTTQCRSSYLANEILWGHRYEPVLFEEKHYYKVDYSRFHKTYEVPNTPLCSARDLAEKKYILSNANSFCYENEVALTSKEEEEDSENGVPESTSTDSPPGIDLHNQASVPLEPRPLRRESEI
HEK293 Tl flux: counter-screen for Kir2.1 inhibitors: effect in parental HEK293 cells; 2,300 compounds, 19% hits; AID 2105; shares compounds with KCNQ2 enhance; FluxOR thallium flux fluorescence; 0% = unstimulated blank wells; FluxOR signal as % of negative control (100 = no effect), % at 10 µM;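 active = dye signal at least 3 control SD above or below untreated wells in both duplicates, raw fluorescence within 3, either direction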;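 note: percent is based on the flux ratio of peak minus minimum fluorescence over baseline F0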
CHO-K1 Tl ctr: nonspecific thallium flux increase in parental CHO-K1, confirmation, counter-screen for KCNQ2 potentiator project, cell-based, FluxOR thallium flux, duplicate; shares compounds with KCNQ2 enhance; parental CHO-K1 cells, FluxOR thallium flux fluorescence; zero = vehicle mean+3SD, 100% = vehicle-minus-blank window; activity increase over 3SD of controls, % at 10 µM; 1,200 compounds, 43% hits;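 active = signal rise of at least 3 SD above the untreated control mean, in both duplicate wells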;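 note: counter screen of KCNQ2 potentiator hits so any rise reflects channel-independent effects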
KCNQ1 sel pot: human KCNQ1 channel potentiation off-target, confirmation, selectivity assay for KCNQ2 potentiator project, cell-based, CHO, FluxOR thallium flux; activation over 3SD threshold, % at 10 µM; shares compounds with KCNQ2 enhance; CHO KCNQ1 stable, FluxOR thallium flux fluorescence; beyond 3SD, as % of vehicle-control signal; 1,200 compounds, 28% hits; AID 2283, 2010;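 active = fluorescence ratio rise of at least 3 SD of vehicle wells above their mean, in both replicate wells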;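 note: 0% = vehicle mean plus 3 SD and 100% = vehicle minus unstimulated blank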
KCNQ2 pot conf: rat KCNQ2 channel potentiators, confirmation, cell-based, CHO, FluxOR thallium flux, duplicate; shares compounds with KCNQ2 enhance; CHO-KCNQ2 cells, FluxOR thallium flux fluorescence; potentiation, less the hit threshold, % at 10 µM; 1,200 compounds, 68% hits; AID 2287, 2010;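 active = fluorescence ratio rising 3 SD or more over the vehicle control mean in both replicates, plus primary screen hit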;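 note: peak minus minimum thallium fluorescence divided by baseline after K/Tl stimulus; 0% = vehicle mean plus 3 SD and 100% = vehicle minus unstimulated blank difference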
Kir21 spec: mouse Kir2.1 channel activation off-target, confirmation, selectivity assay for KCNQ2 potentiator project, cell-based, HEK293, FluxOR thallium flux | activity over 3SD threshold, % at 10 µM | 1,200 compounds, 2% hits | shares compounds with KCNQ2 enhance | HEK293 Kir2.1, FluxOR thallium flux fluorescence;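 active = fluorescence ratio rise of at least 3 SD above the vehicle-control mean, seen in both replicates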;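 note: 0% = vehicle mean plus 3 SD and 100% = vehicle minus no-stimulus blank window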
KCNQ2 W236L MoA: potentiators of retigabine-insensitive KCNQ2 W236L, mechanism study for KCNQ2 potentiator project, cell-based, rat KCNQ2 W236L, CHO, automated patch clamp; shares compounds with KCNQ2 enhance; automated patch clamp current; current increase over 3SD of negative controls (%), stronger effect = higher value, % at 25 µM; 940 compounds, 10% hits;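 active = current increase at least 3 SD of the untreated controls above them in both duplicate recordings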
* marks the source's active call; other numbers are inactive results; i = inactive; · = not tested or not shown.

SMILES	KCNQ2 enhance	KCNQ2 block	Kir21 conf inh	HEK293 Tl flux	others
COc1ccccc1C1CC(c2cccs2)=NN1C(=O)CCC(=O)O (centres undefined)	0.69	i	·	·
Cn1c(N)c(N2CCCCC2)c(=O)n(CC(=O)Nc2ccc(Cl)c(Cl)c2)c1=O	17*	i	i	i	CHO-K1 Tl ctr=-7;KCNQ1 sel pot=-15;KCNQ2 pot conf=47*;Kir21 spec=-35;KCNQ2 W236L MoA=i
Clc1cccc(NCc2nnc(SCc3ccccc3)o2)c1	22*	i	i	i	CHO-K1 Tl ctr=46*;KCNQ1 sel pot=-20;KCNQ2 pot conf=-19;Kir21 spec=-47
CCN(CC)S(=O)(=O)c1cccc(NC(=O)c2ccc(Sc3nncn3C)c([N+](=O)[O-])c2)c1	0.24	i	·	·
COc1ccccc1NC(=O)C(=O)NNC(=O)COc1ccc2ccccc2c1	23*	i	i	i	CHO-K1 Tl ctr=41*;KCNQ1 sel pot=-25;KCNQ2 pot conf=28*;Kir21 spec=-29;KCNQ2 W236L MoA=i
CCO[C@H]1OC(C(=O)N2CCN(Cc3ccc4c(c3)OCO4)CC2)=C[C@@H](c2ccc(Br)cc2)[C@@H]1CCCO	·	i	·	·
Nc1ncnc2c1cnn2-c1ccccc1	1.2	i	·	·
Cc1ccc(C(=O)NC2(O)C(=O)c3ccccc3C2=O)cc1C	5.7*	i	i	i	CHO-K1 Tl ctr=-25;KCNQ1 sel pot=-13;KCNQ2 pot conf=-6;Kir21 spec=-36;KCNQ2 W236L MoA=22%*
CC1(C)CC[C@]2(CO)[C@@H](O)C[C@]3(C)C(=CCC4[C@@]5(C)CC[C@H](O)C(C)(C)C5CC[C@]43C)[C@@H]2C1 (some centres undefined)	·	i	·	·
C=CCc1cc(Cl)ccc1OCCOCCNC(C)CC (centres undefined)	0.16	i	i	i
O=C(OCCN1CCOCC1)c1ccc2c(c1)OCCO2	·	i	·	·
O=C(O)c1c2c(nc3ccccc13)/C(=C/c1ccccc1[N+](=O)[O-])CCC2	·	i	·	·
O=S(=O)(NCc1csc(-c2cccs2)n1)c1ccc(Cl)cc1	·	i	42%*	i
CN(c1ccc(Cl)cc1)c1cc(=O)n(C)c2ccccc12	·	i	i	i
COC(=O)C1CN(C(=O)COc2ccccc2)c2ccccc2O1 (centres undefined)	0.46	i	·	·
O=C(Cn1ncc2c3ccccc3n(Cc3ccccc3F)c2c1=O)N1CCN(c2ccccn2)CC1	11*	i	i	i	CHO-K1 Tl ctr=38*;KCNQ1 sel pot=-10;KCNQ2 pot conf=24*;Kir21 spec=-32;KCNQ2 W236L MoA=i
COc1ccc(CN(C)CC(O)COC(c2ccc(OC)cc2)c2ccc(OC)cc2)cc1 (centres undefined)	·	i	50%*	i
O=C1Nc2ccccc2O/C1=C\c1ccccc1Br	0.07	i	·	·
Cc1ccc(NC(=S)NNc2ncc(C(F)(F)F)cc2Cl)cc1	1.9	i	·	·
COc1ccccc1N=Nc1ccc(O)c2ncccc12	6.7*	i	i	i	CHO-K1 Tl ctr=-7;KCNQ1 sel pot=-21;KCNQ2 pot conf=1.5*;Kir21 spec=-28;KCNQ2 W236L MoA=i
O=C(OCC(=O)N1CCN(S(=O)(=O)c2ccc(Cl)cc2)CC1)c1cccc(OC(F)F)c1	11*	i	i	i	CHO-K1 Tl ctr=-8;KCNQ1 sel pot=-16;KCNQ2 pot conf=12*;Kir21 spec=-29;KCNQ2 W236L MoA=i
Cc1occc1C(=O)Nc1ccc2c(c1)CCC2	7.2*	i	i	i	CHO-K1 Tl ctr=-4;KCNQ1 sel pot=-4;KCNQ2 pot conf=32*;Kir21 spec=-44;KCNQ2 W236L MoA=i
Cc1ccccc1Nc1nc(N)nc(COC(=O)CCS(=O)(=O)c2ccccc2)n1	1.7	i	·	·
O=C(CCN1C(=O)C2CCCCC2C1=O)NNC(=O)c1cccc(Cl)c1 (centres undefined)	0.27	i	·	·
Cc1ccc(C)c(CSCc2nc3ccccc3[nH]2)c1	·	i	74%*	i
SMILES	KCNQ2 enhance	KCNQ2 block	Kir21 conf inh	HEK293 Tl flux	others
CCOC(=O)c1c(CSC(=N)N)n(C)c2cc(Br)c(OC(C)=O)cc12	·	i	·	·
Cc1cc(C(=O)OCC(=O)Nc2ccccc2)c(C)o1	1.4	i	·	·
CC1CN(C(=O)c2ccc(NS(=O)(=O)c3ccc(F)cc3)cc2)CC(C)O1 (centres undefined)	2.7	i	·	·
CS(=O)(=O)N(CC(=O)Nc1ccc(S(=O)(=O)N2CCCC2)cc1)c1cccc(F)c1	0.11	i	·	·
O=C(/C=C/c1ccccc1)N(c1ccccn1)C1CCCCC1	·	i	·	·
CCCC1=[N+](CC(=O)c2ccc(Br)cc2)CCn2cccc21	·	i	·	·
CCOC(=O)C1(Cc2ccccc2Cl)CCN(Cc2csc(C(C)=O)c2)CC1	·	i	·	·
CC(C)(C)OC(=O)NCCc1nnc(SCC(=O)c2ccc(Cl)cc2)o1	·	i	·	·
CC(C(=O)N1c2ccc(F)cc2CCC1C)N1C(=O)c2ccccc2C1=O (centres undefined)	7.6*	i	i	123%*	CHO-K1 Tl ctr=103*;KCNQ1 sel pot=-9;KCNQ2 pot conf=-12;Kir21 spec=-32
CC1CN(c2ccccc2)NC1=O (centres undefined)	·	i	·	·
CCC(C)Sc1cc(-c2nc3ccccn3c2NC2CCCCC2)ccc1OC (centres undefined)	0.01	i	·	·
COc1cc(NS(=O)(=O)c2ccc(Nc3nc(-c4ccccc4)cs3)cc2)nc(OC)n1	1.8	i	i	i
CC(=O)OCC1=C(C(=O)O)N2C(=O)C(NC(=O)c3ccc(COc4cccc(Cl)c4Cl)o3)C2SC1 (centres undefined)	0.01	i	·	·
CCn1c(SCC(=O)N2CCc3ccccc3C2)nc2sc(C)c(C)c2c1=O	·	i	·	·
O=C(Cc1c(F)cccc1Cl)N(Cc1ccccc1)c1ccccn1	0.31	i	·	·
CN(C)C(=O)c1cc(Cl)ccc1Sc1cc(Cl)ccc1Cl	·	i	·	·
CSC1=C(C#N)C(CC(C)C)C(C(C)=O)=C(C)N1 (centres undefined)	1.2	i	72%*	i
Cc1ccc(S(=O)(=O)CCC(=O)c2ccc(F)cc2)cc1	·	i	·	·
COc1cc(CC(=O)NC2CCCc3ccccc32)cc(OC)c1OC (centres undefined)	0.39	i	·	·
COC(=O)C1=C(C)N(Cc2ccccc2)C(=NCc2ccccc2)N[C@H]1c1cccc(F)c1	·	i	19%*	i
CC(=O)NCCNC(=O)c1ccc(NC2=NC3CS(=O)(=O)CC3S2)cc1 (centres undefined)	·	i	·	·
Brc1ccccc1OCCNCc1ccccc1	·	i	·	·
